# Several values for one entry are separate records, joined by “and”; a condition that tells them apart may be missing. Equal values may be shown once. Results filed as inconclusive are left out. Some compounds were tested as several samples or in several runs, with calls that do not always agree. Activity calls are given as the source filed them. Rule for the calls, unless noted: active = hit-call score of the fitted dose curve at least 0.9, where 1 is the maximum; inactive = score below 0.9.
# Assays:
# [1] = molecular target: human RAR-related Orphan Receptor beta (RORb), RORB (gene 6096) (UniProt Q92753); assay: ATG_RORb_TRANS: Attagene TRANS-FACTORIAL HepG2 Assay for human RAR-related Orphan Receptor beta (RORb) (AID 2283010; active = hit-call score of the fitted dose curve at least 0.9, where 1 is the maximum)
# Method in brief: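 Multiplexed transcription-factor reporter assay: HepG2 cells transiently carrying NR-Gal4/GAL4-UAS constructs, 24 h treatment, mRNA quantified by RT-PCR plus capillary electrophoresis fluorescence; activity scored as induction over DMSO.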
# [2] = molecular target: human RAR-related Orphan Receptor gamma (RORg), RORC (gene 6097) (UniProt P51449); assay: ATG_RORg_TRANS: Attagene TRANS-FACTORIAL HepG2 Assay for human RAR-related Orphan Receptor gamma (RORg) (AID 2283011; active = hit-call score of the fitted dose curve at least 0.9, where 1 is the maximum)
# Method in brief: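 First, HepG2 liver cells were transfected with GAL4-UAS-driven reporter constructs and the RORg-Gal4 fusion. Next, they were treated with chemical for 24 h. Finally, reporter mRNA was quantified by RT-PCR and capillary electrophoresis, with upward activity fitted against DMSO.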
# [3] = molecular target: Retinoic acid receptor RXR-alpha (Homo sapiens) (UniProt P19793); assay: ATG_RXRa_TRANS: Attagene TRANS-FACTORIAL HepG2 Assay for human Retinoid X Receptor alpha (RXRa) (AID 2283012; active = hit-call score of the fitted dose curve at least 0.9, where 1 is the maximum)
# Method in brief: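 Chimeric NR-GAL4 trans-activation in HepG2, 24 h treatment; reporter transcripts quantified by fluorescence on capillary electrophoresis, analysed for upward change from DMSO.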
# [4] = molecular target: human Thyroid Receptor alpha (THRa1), THRA (gene 7067) (UniProt P10827); assay: ATG_THRa1_TRANS: Attagene TRANS-FACTORIAL HepG2 Assay for human Thyroid Receptor alpha (THRa1) (AID 2283014; active = hit-call score of the fitted dose curve at least 0.9, where 1 is the maximum)
# Method in brief: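 Reporter transcript induction, read by capillary electrophoresis of 6-FAM-labelled RT-PCR products, reflects activity of a transfected THRa1-Gal4 fusion in HepG2 liver cells. Cells were dosed for 24 h; activity was fitted in the positive direction against DMSO.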
# [5] = read-out: E-selectin (Homo sapiens) (UniProt P16581); assay: BSK_3C_Eselectin: BioMAP Diversity Plus: 3C Assay for Eselectin Biomarker Activity (AID 2283015); settings: primary human endothelial cells (HUVEC); actives raise or lower the signal;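 for outcome: cell surface E-selectin protein quantified by ELISA 24 h after dosing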
# Method in brief: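 ELISA read-out of E-selectin on endothelial monolayers after 24 h chemical treatment. Human umbilical vein primary cells served as the system, with DMSO defining baseline activity for bidirectional fitting.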
# [6] = read-out: Interleukin-1 alpha (IL1a), IL1A (gene 3552); assay: BSK_BE3C_IL1a: BioMAP Diversity Plus: BE3C Assay for Interleukin-1 alpha (IL1a) Biomarker Activity (AID 2283016); settings: primary human bronchial epithelial cells; actives raise or lower the signal
# Method in brief: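 Measured in human lung primary bronchial epithelial cells: IL-1a by ELISA at 24 h after dosing, with bidirectional fitting against DMSO.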
# [7] = read-out: Monocyte Chemoattractant Protein-1 (MCP1), CCL2 (gene 6347); assay: BSK_3C_MCP1: BioMAP Diversity Plus: 3C Assay for Monocyte Chemoattractant Protein-1 (MCP1) Biomarker Activity (AID 2283017); settings: primary human endothelial cells (HUVEC); actives raise or lower the signal
# Method in brief: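 ELISA read-out of MCP-1 from human umbilical vein endothelial cell cultures harvested 24 h post-dosing. Gain or loss of signal was fitted relative to DMSO.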
# [8] = read-out: Monocyte Chemoattractant Protein-1 (MCP1), CCL2 (gene 6347); assay: BSK_4H_MCP1: BioMAP Diversity Plus: 4H Assay for Monocyte Chemoattractant Protein-1 (MCP1) Biomarker Activity (AID 2283018); settings: primary human endothelial cells (HUVEC); actives raise or lower the signal
# Method in brief: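 Primary human umbilical vein endothelium is exposed to chemical for 24 h before MCP-1 is assayed by ELISA. Concentration-response fitted bidirectionally relative to DMSO.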
# [9] = read-out: Human Leukocyte Antigen - DR isotype (HLADR), HLA-DRA (gene 3122); assay: BSK_3C_HLADR: BioMAP Diversity Plus: 3C Assay for Human Leukocyte Antigen - DR isotype (HLADR) Biomarker Activity (AID 2283019); settings: primary human endothelial cells (HUVEC); actives raise or lower the signal;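 for outcome: ELISA of cell-surface HLA-DR on HUVEC 24 h after dosing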
# Method in brief: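 ELISA readout of surface HLA-DR on human umbilical vein endothelium, taken 24 h after chemical treatment. Gain- and loss-of-signal were both fitted relative to DMSO.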
# [10] = read-out: Interleukin-8 (IL8), CXCL8 (gene 3576); assay: BSK_3C_IL8: BioMAP Diversity Plus: 3C Assay for Interleukin-8 (IL8) Biomarker Activity (AID 2283020); settings: primary human endothelial cells (HUVEC); actives raise or lower the signal
# Method in brief: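 Using DMSO-treated wells as the baseline, bidirectional curve fitting was applied to ELISA-measured IL-8 from human umbilical vein endothelial cultures sampled 24 h after compound addition.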
# [11] = read-out: Monokine induced gamma interferon (MIG), CXCL9 (gene 4283); assay: BSK_3C_MIG: BioMAP Diversity Plus: 3C Assay for Monokine induced gamma interferon (MIG) Biomarker Activity (AID 2283021); settings: primary human endothelial cells (HUVEC); actives raise or lower the signal;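 for AC50: MIG protein level measured by immunoassay in the treated endothelial cultures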
# Method in brief: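 ELISA-measured MIG in dosed HUVEC 3C cultures at 24 h, analysed by bidirectional fitting with DMSO defining baseline activity.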
# [12] = molecular target: human Vitamin D Receptor (VDR), VDR (gene 7421) (UniProt P11473); assay: ATG_VDR_TRANS: Attagene TRANS-FACTORIAL HepG2 Assay for human Vitamin D Receptor (VDR) (AID 2283022; active = hit-call score of the fitted dose curve at least 0.9, where 1 is the maximum)
# Method in brief: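 Steps: transfect HepG2 with GAL4-UAS-driven reporter constructs; dose compounds 24 h; isolate RNA, reverse-transcribe, PCR-amplify with 6-FAM-labelled primer extension and HpaI digestion; quantify fragments by capillary electrophoresis relative to DMSO.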
# [13] = BSK_3C_SRB: Viability Assessment in the BioMAP Diversity Plus: 3C Assay (AID 2283023); settings: primary human endothelial cells (HUVEC);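 note: fitted both ways against DMSO so a hit may be signal rise or drop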
# Method in brief: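 Absorbance at 560 nm of sulforhodamine B-stained (0.1%) total protein served as a cytotoxicity readout in human umbilical vein endothelial cells, 24 h after chemical treatment. Signal was fitted bidirectionally relative to DMSO.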
# [14] = read-out: Matrix Metallopeptidase 1 (MMP1), MMP1 (gene 4312); assay: BSK_BE3C_MMP1: BioMAP Diversity Plus: BE3C Assay for Matrix Metallopeptidase 1 (MMP1) Biomarker Activity (AID 2283024); settings: primary human bronchial epithelial cells; actives raise or lower the signal
# Method in brief: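 In this multiplexed primary-cell system, human bronchial epithelium received chemicals for 24 h before an ELISA for MMP1. Values reflect bidirectional fits normalised to the DMSO baseline.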
# [15] = BSK_3C_Vis: BioMAP Diversity Plus: 3C Assay for Morphology Visualization (AID 2283025); settings: primary human endothelial cells (HUVEC);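 note: fitted both ways so gain or loss versus DMSO counts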;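 for AC50: light microscopy image of cell morphology used as background control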
# Method in brief: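 Light-microscopy morphology readout, 24 h exposure, human primary umbilical vein endothelium; analysed relative to DMSO with bidirectional fitting.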
# [16] = read-out: Pselectin, SELP (gene 6403); assay: BSK_4H_Pselectin: BioMAP Diversity Plus: 4H Assay for Pselectin Biomarker Activity (AID 2283026); settings: primary human endothelial cells (HUVEC); actives raise or lower the signal
# Method in brief: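 Bidirectional fits against DMSO gave the endpoint. Cells: primary human umbilical vein endothelium, chemical-treated for 24 h before ELISA detection of P-selectin.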
# [17] = BSK_4H_SRB: Viability Assessment in the BioMAP Diversity Plus: 4H Assay (AID 2283027); settings: primary human endothelial cells (HUVEC);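 note: cells exposed to compound for 24 h before staining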;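 for AC50: curves fitted both ways versus DMSO so AC50 may be loss or gain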
# Method in brief: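 Cytotoxicity read-out in primary human endothelial cells: after 24 h compound exposure, cells were TCA-fixed (10%), stained with 0.1% SRB and absorbance taken at 560 nm. Values fitted in both directions relative to DMSO.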
# [18] = BSK_BE3C_SRB: Viability Assessment in the BioMAP Diversity Plus: BE3C Assay (AID 2283028); settings: primary human bronchial epithelial cells;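 for AC50: fitted both ways so AC50 may mark signal gain or loss versus DMSO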
# Method in brief: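 Cells (human bronchial epithelial, primary) are treated with chemicals, and after 24 h the parallel cultures are fixed in 10% TCA. These are then stained with 0.1% SRB and read at 560 nm. Gain or loss of signal is fitted relative to DMSO.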
# [19] = molecular target: human Retinoid X Receptor beta (RXRb), RXRB (gene 6257) (UniProt P28702); assay: ATG_RXRb_TRANS: Attagene TRANS-FACTORIAL HepG2 Assay for human Retinoid X Receptor beta (RXRb) (AID 2283013; active = hit-call score of the fitted dose curve at least 0.9, where 1 is the maximum)
# Method in brief: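 After a 24 h incubation with test chemical, transfected HepG2 cells carrying NR-Gal4 fusions and GAL4-UAS reporter transcription units yield RNA whose reporter cDNA is FAM-labelled, HpaI-cut and sized by capillary electrophoresis; increases over DMSO are scored.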
# Chain of human RAR-related Orphan Receptor gamma (RORg), RORC (gene 6097) (P51449 whole entry, looked up, the tested form may be a part): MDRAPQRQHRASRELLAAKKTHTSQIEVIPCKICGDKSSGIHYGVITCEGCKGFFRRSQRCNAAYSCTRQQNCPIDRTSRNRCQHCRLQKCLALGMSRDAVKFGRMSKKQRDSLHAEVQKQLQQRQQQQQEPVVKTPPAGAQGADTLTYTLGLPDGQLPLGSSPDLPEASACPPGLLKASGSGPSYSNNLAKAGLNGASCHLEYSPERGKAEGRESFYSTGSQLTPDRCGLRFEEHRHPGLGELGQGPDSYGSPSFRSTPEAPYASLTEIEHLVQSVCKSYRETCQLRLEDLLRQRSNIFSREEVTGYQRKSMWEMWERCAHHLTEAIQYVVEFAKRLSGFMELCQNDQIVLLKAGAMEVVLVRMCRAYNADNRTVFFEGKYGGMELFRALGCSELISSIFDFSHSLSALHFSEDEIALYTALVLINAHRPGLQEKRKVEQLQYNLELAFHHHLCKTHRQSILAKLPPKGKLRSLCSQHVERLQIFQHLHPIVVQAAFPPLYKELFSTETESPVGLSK
# Chain of human Retinoid X Receptor beta (RXRb), RXRB (gene 6257) (P28702 whole entry, looked up, the tested form may be a part): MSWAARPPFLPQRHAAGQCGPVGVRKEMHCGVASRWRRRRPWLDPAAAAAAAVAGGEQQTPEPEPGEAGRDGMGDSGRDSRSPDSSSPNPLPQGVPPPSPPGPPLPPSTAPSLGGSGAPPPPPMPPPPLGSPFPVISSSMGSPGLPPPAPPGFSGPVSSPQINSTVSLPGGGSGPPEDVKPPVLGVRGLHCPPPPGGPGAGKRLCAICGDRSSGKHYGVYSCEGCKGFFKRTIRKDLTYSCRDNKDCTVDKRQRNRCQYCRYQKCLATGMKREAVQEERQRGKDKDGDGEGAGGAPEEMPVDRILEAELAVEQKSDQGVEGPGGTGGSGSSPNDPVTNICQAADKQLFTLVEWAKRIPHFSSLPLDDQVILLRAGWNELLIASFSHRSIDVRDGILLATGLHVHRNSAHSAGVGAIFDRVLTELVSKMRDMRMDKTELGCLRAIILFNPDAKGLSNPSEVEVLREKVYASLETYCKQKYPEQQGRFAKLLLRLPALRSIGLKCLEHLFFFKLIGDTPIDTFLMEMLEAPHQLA
# Chain of human Thyroid Receptor alpha (THRa1), THRA (gene 7067) (P10827 whole entry, looked up, the tested form may be a part): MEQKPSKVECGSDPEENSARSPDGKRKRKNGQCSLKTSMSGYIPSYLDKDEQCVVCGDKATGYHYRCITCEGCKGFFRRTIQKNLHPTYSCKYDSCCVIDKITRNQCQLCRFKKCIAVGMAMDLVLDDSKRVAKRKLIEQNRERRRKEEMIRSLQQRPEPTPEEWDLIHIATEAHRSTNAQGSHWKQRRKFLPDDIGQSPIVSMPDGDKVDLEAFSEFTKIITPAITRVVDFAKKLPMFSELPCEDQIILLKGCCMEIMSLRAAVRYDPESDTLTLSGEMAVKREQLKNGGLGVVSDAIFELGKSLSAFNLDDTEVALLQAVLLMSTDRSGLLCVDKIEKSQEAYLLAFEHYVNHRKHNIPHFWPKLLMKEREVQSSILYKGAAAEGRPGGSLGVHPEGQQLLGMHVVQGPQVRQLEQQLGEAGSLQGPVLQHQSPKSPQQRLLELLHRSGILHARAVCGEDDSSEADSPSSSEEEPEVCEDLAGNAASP
# Chain of human Vitamin D Receptor (VDR), VDR (gene 7421) (P11473 whole entry, looked up, the tested form may be a part): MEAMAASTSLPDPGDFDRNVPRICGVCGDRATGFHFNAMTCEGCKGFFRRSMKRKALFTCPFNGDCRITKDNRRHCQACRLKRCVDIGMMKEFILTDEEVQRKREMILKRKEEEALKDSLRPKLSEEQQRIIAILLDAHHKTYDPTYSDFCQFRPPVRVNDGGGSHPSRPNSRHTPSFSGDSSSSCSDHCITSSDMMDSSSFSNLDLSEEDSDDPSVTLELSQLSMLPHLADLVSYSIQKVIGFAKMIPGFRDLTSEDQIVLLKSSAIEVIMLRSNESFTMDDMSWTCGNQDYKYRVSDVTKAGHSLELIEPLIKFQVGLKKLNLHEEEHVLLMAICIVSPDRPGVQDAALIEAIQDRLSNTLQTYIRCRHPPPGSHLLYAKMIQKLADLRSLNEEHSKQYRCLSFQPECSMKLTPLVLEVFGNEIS
# Chain of Retinoic acid receptor RXR-alpha (Homo sapiens) (P19793 whole entry, looked up, the tested form may be a part): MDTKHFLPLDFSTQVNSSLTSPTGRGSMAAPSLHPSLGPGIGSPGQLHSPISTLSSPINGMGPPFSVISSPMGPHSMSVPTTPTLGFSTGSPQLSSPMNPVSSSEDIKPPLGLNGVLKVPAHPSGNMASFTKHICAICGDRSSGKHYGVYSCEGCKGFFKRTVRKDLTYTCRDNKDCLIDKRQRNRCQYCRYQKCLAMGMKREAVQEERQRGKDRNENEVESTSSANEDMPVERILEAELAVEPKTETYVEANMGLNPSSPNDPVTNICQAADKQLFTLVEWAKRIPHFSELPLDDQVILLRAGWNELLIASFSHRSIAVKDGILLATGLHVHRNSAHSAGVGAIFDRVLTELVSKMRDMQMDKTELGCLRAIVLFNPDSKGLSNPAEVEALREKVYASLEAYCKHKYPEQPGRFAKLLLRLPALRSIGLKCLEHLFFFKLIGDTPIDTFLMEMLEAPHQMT
# Chain of human RAR-related Orphan Receptor beta (RORb), RORB (gene 6096) (Q92753 whole entry, looked up, the tested form may be a part): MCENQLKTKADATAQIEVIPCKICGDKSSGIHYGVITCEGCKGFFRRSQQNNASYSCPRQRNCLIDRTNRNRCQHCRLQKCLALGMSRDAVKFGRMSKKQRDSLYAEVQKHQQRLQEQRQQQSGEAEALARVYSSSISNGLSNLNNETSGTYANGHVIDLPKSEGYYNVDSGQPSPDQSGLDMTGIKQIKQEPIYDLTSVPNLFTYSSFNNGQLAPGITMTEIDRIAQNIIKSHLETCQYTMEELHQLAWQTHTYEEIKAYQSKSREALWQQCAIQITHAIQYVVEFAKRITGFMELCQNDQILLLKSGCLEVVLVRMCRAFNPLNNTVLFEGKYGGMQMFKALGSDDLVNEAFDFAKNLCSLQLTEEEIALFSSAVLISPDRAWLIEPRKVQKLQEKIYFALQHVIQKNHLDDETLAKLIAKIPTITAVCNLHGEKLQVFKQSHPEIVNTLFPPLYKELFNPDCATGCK
# Chain of E-selectin (Homo sapiens) (P16581 whole entry, looked up): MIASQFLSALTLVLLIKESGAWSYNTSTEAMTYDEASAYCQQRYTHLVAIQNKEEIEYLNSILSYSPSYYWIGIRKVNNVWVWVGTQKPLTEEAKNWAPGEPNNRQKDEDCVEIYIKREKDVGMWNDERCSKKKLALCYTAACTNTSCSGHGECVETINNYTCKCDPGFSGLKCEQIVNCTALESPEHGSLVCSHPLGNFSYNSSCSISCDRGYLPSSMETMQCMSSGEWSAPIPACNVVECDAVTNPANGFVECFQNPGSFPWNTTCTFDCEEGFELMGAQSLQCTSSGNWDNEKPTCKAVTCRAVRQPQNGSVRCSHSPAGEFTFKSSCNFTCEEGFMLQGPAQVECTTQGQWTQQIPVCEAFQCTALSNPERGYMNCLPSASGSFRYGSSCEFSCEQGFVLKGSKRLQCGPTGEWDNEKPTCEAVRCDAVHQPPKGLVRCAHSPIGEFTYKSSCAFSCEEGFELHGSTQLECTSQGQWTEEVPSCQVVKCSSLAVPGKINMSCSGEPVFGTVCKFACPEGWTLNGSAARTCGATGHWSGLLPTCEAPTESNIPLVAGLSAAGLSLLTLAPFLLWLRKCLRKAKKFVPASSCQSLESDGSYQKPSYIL
compound,measurement,setting,value
COc1nc(NC(C)C)nc(NC(C)C)n1,outcome,[1],inactive
same,outcome,[2],inactive
same,outcome,[3],inactive
same,outcome,[4],inactive
same,outcome,[5],inactive
same,outcome,[6],inactive
same,outcome,[7],inactive
same,outcome,[8],inactive
same,outcome,[9],inactive
same,outcome,[10],inactive
same,outcome,[11],inactive
same,outcome,[12],inactive
same,outcome,[13],inactive
same,outcome,[14],inactive
same,outcome,[15],inactive
same,outcome,[16],inactive
same,outcome,[17],inactive
same,outcome,[18],inactive
CN(C)C(=S)SSC(=S)N(C)C,outcome,[1],inactive
same,outcome,[2],inactive
same,outcome,[3],inactive
same,outcome,[19],inactive
same,AC50,[5],30.5 µM (active)
same,AC50,[6],9.3 µM (active)
same,AC50,[7],30.9 µM (active)
same,AC50,[8],24 µM (active)
same,AC50,[9],14.9 µM (active)
same,AC50,[10],31.7 µM (active)
same,AC50,[11],33.6 µM (active)
same,outcome,[12],inactive
same,outcome,[13],inactive
same,AC50,[14],14.2 µM (active)
same,AC50,[15],16.3 µM (active)
same,AC50,[16],14 µM (active)
same,AC50,[17],25.7 µM (active)
same,AC50,[18],8.39 µM (active)
COc1nc(C)nc(NC(=O)NS(=O)(=O)c2ccccc2CCC(F)(F)F)n1,outcome,[1],inactive
same,outcome,[2],inactive
same,outcome,[3],inactive
same,outcome,[19],inactive
same,outcome,[4],inactive
same,outcome,[5],inactive
same,outcome,[6],inactive
same,outcome,[7],inactive
same,outcome,[8],inactive
same,AC50,[9],20 µM (active)
same,outcome,[9],inactive
same,outcome,[10],inactive
same,outcome,[11],inactive
same,outcome,[12],inactive
same,outcome,[13],inactive
same,outcome,[14],inactive
same,outcome,[15],inactive
same,outcome,[16],inactive
same,outcome,[17],inactive
same,outcome,[18],inactive
CCCN(CCC)c1c([N+](=O)[O-])cc(S(N)(=O)=O)cc1[N+](=O)[O-],outcome,[1],inactive
same,outcome,[2],inactive
same,outcome,[3],inactive
same,outcome,[19],inactive
same,outcome,[4],inactive
same,AC50,[5],37.1 µM (active) [middle of 4 runs]
same,AC50,[6],39.6 µM (active) [middle of 4 runs]
same,AC50,[7],36 µM (active) [middle of 4 runs]
same,AC50,[8],34.4 µM (active) [middle of 4 runs]
same,AC50,[9],38.6 µM (active) [middle of 4 runs]
same,AC50,[10],34.2 µM (active) [middle of 4 runs]
same,AC50,[11],39 µM (active) and 41.1 µM (active) and 35.7 µM (active)
same,AC50,[12],61.2 µM (active)
same,outcome,[12],inactive
same,AC50,[13],31.3 µM (active) [middle of 4 runs]
same,AC50,[14],36 µM (active) [middle of 4 runs]
same,AC50,[15],41 µM (active) and 41.8 µM (active) and 16.3 µM (active)
same,AC50,[16],34.2 µM (active) [middle of 4 runs]
same,AC50,[17],32.3 µM (active) [middle of 4 runs]
same,AC50,[18],34.3 µM (active) [middle of 4 runs]
COC(=O)C(C)Oc1ccc(Oc2ccc(Cl)cc2Cl)cc1 (stereo not drawn),outcome,[1],inactive
same,outcome,[2],inactive
same,outcome,[3],inactive
same,outcome,[19],inactive
same,outcome,[5],inactive
same,outcome,[6],inactive
same,AC50,[7],25.4 µM (active)
same,outcome,[7],inactive
same,outcome,[8],inactive
same,AC50,[9],13.8 µM (active)
same,outcome,[9],inactive
same,outcome,[10],inactive
same,outcome,[11],inactive
same,outcome,[12],inactive
same,AC50,[13],14 µM (active) and 20 µM (active)
same,outcome,[13],inactive
same,outcome,[14],inactive
same,AC50,[15],39 µM (active)
same,outcome,[15],inactive
same,outcome,[16],inactive
same,outcome,[17],inactive
same,outcome,[18],inactive

# — PubChem BioAssay (EPA / NIEHS)
